High-throughput results: PubChem BioAssay, National Center for Advancing Translational Sciences (NCATS)
TDP1 cell CPT = qHTS for Inhibitors of human tyrosyl-DNA phosphodiesterase 1 (TDP1): qHTS in cells in presence of CPT. 420,000 compounds, 12% hits. chicken DT40 Tdp1-/-;hTDP1 cells + 20 nM CPT, ATP luminescence, 48 h. Potency, µM (top dose mostly 46.2 µM), for the others: at the top dose activity change, negative = growth inhibition, hits mostly inhibitors; note: nearly all actives have a fitted effect of over 55% in size
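Chicken DT40 Tdp1-/- cells complemented with human TDP1, 400 cells/well, exposed to compounds plus 20 nM camptothecin for at least 48 h at 37 C; viability read as ATP content by CellTiter-Glo luminescence.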
DT40 TDP1 no CPT = qHTS for Inhibitors of human tyrosyl-DNA phosphodiesterase 1 (TDP1): qHTS in cells in absence of CPT; 420,000 compounds, 15% hits; DT40 Tdp1-/- hTDP1 cells, no CPT, ATP luminescence, 48 h; Potency, µM (highest dose often 46.2 µM), without a hit: at the top dose activity change, negative = growth inhibition, hits mostly inhibitors; note: nearly all actives have a fitted effect of over 55% in size
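Camptothecin absent (DMSO only). Human TDP1-complemented DT40 knockout cells, 400 cells/well, 37 °C for minimum 48 hr; ATP measured via CellTiter-Glo, 30 min dark incubation, luminescence.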
HT1080 IDH1KD tx = qHTS for induction of synthetic lethality in tumor cells producing 2HG: qHTS for the HT-1080-IDH1KD cell line | HT-1080 IDH1 knockdown viability, ATP luminescence, 48 h | Potency, µM (highest dose often 46.1 µM), for inactives: top-dose activity, negative = toxicity, hits mostly cytotoxic | 360,000 compounds, 2% hits;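 note: 0% = DMSO wells and -100% = cell-free medium wells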
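Using the IDH1-knockdown HT-1080 line run in the same batch and compound series as the NT line, viability after 48 h at 37 °C was determined by CellTiter-Glo luminescence and expressed as % activity.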
HT1080NT lethal = qHTS for induction of synthetic lethality in tumor cells producing 2HG: qHTS for the HT-1080-NT fibrosarcoma cell line. HT-1080-NT fibrosarcoma viability, CellTiter-Glo ATP luminescence, 48 h. Potency, µM (highest dose often 46.1 µM), for the others: at the top dose activity, negative = less viability, hits mostly cytotoxic. 360,000 compounds, 1.6% hits. AID 686970, 2013;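 note: NT is the 2HG producing partner of a matched IDH1 knockdown line; 0% = DMSO-treated cells and -100% = media-only wells without cells; nearly all actives have a fitted effect of over 55% in size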
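A 48-hour cytotoxicity screen used HT-1080-NT cells plated 2 hours before compound delivery. ATP-based CellTiter-Glo luminescence measured viability, normalized to DMSO and no-cell controls.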
KB-3-1 cytotox = qHTS assay for MDR1-selective chemotherapeutics: Primary screen using the parental adenocarcinoma cell KB-3-1; AID 1347075, 2019; Potency, µM (top dose mostly 46.1 µM), hits mostly cytotoxic; 400,000 compounds, 1.4% hits; KB-3-1 viability, CellTiter-Glo ATP luminescence, 72 h; note: nearly all actives have a fitted effect of over 60% in size
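Screening of KB-3-1 cells (DMEM, 10% FBS, phenol-red free) ran from lowest to highest compound concentration; after 72 h at 37 °C viability was read luminescently and curves fitted.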
KB-V1 cytotox = qHTS assay for MDR1-selective chemotherapeutics: Primary screen using the drug-selected MDR subline cells KB-V1. KB-V1 MDR cells viability, CellTiter-Glo, 72 h. Potency, µM (titrated, usually from 46.1 µM), usual class: cytotoxic. 400,000 compounds, 3.4% hits; note: nearly all actives have a fitted effect of over 60% in size
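Readout: CellTiter-Glo luminescence, 10 min after addition. Cells: KB-V1 MDR subline, 72 h at 37 degrees C with compound. Analysis: corrected, normalized data fitted to concentration-effect curves.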
Numbers without * were called inactive; i = inactive; ? = inconclusive; . = not tested or not shown; [ ] = another dose, or the depositor's remark. Most compounds without a hit are left out; they make up all but 19% or so of the library. Calls come from the whole dose curve; as a rule, active = well fitted curve in the direction sought with a large enough effect; inconclusive = small, poorly fitted or top-dose-only effect, or another doubt; inactive = no such curve, though single readings can be large; an effect the other way counts as inactive or inconclusive. Unless noted, % is set by controls: 0 for no effect and ±100 for the full control effect; potency is the fitted concentration of half-maximal effect.

SMILES	TDP1 cell CPT	DT40 TDP1 no CPT	HT1080 IDH1KD tx	HT1080NT lethal	KB-3-1 cytotox	KB-V1 cytotox
Cc1cc(NC(=O)c2cc(C(C)C)on2)no1	0.7%	?	-0.1%	12.8%	i	i
COc1ccc(OC)c(NC(=O)CN(c2ccccc2OC)S(=O)(=O)c2ccc(C)cc2)c1	16.4µM*	25.9µM*	.	.	?	i
Cc1csc(-c2cnn(-c3ccccc3)c2NC(=O)c2cccc(C(F)(F)F)c2)n1	-14.2%	-4.9%	-2.9%	-19.5%	i	i
COc1ccc(OCCN(C)CC(=O)Nc2c(C)cccc2C)cc1	?	23.1µM*	16.6%	13.7%	i	i
CC1CN=C2C(C(=O)Nc3ccccc3)=C(O)CC(c3ccccc3)N21 (stereo not given)	?	23.1µM*	-1.7%	11.5%	i	i
Cc1ccc(N2CCN(C(=O)C3CCN(c4ncnc5c4nc4n5CCCCC4)CC3)CC2)c(C)c1	20.6µM*	?	.	.	.	.
CO[C@H]1/C=C\O[C@@]2(C)Oc3c(C)c(O)c4c(O)c(c(C=NN5CCN(C6CCCC6)CC5)c(O)c4c3C2=O)NC(=O)C(C)=CC=C[C@H](C)[C@H](O)[C@@H](C)[C@@H](O)[C@@H](C)[C@H](OC(C)=O)[C@H]1C	5.62µM*	3.16µM*	.	.	i	i
Brc1ccc(OCc2nc(-c3ccccn3)n[nH]2)cc1	?	14.6µM*	?	-27.4%	i	i
COc1ccccc1CN1C[C@@H]2C[C@@H](c3ccccc3OC)N3CCC[C@@]23C1=O	16.4µM*	?	-14.7%	-5.0%	i	i
CN(CC(=O)Nc1cccc(F)c1)C(=O)Cc1n[nH]c(=O)c2ccccc12	?	0.3%	2.2%	-1.4%	i	i
O=C1c2ccccc2C(=O)N1CCOc1ccccc1	0.2%	-12.1%	-1.4%	-5.1%	i	i
Cc1nn(-c2ccccn2)c2c1-c1nc(N3CCOCC3)ncc1CC2	18.4µM*	23.1µM*	1.5%	-2.6%	?	18.4µM*
COc1ccccc1N(CN1CCCC1=O)C(=O)c1c(F)cccc1Cl	20.6µM*	10.3µM*	1.4%	9.0%	i	i
CC(=O)c1ccc(N2CCN(S(=O)(=O)c3ccc4c(c3)CC(C)N4C(=O)C3CC3)CC2)cc1 (stereo not given)	4.61µM*	5.8µM*	-7.9%	-4.5%	?	i
Cc1cc(N2CCN(C)CC2)nc2ccc(NC(=S)N3CCN(c4cccc(Cl)c4)CC3)cc12	1.84µM*	2.59µM*	-9.2%	-0.9%	i	i
Cc1ccccc1C(=O)Nc1ccc2nc3n(c(=O)c2c1)CCC3	-10.5%	-18.6%	13.0%	11.7%	6.51µM*	?
CCCOc1ccc2[nH]c(C(=O)N/N=C/c3cc(OC)c(OC)c(OC)c3)cc2c1	?	16.4µM*	10.2%	8.1%	?	i
CCOC(=O)c1c(N2C(=O)C=CC2=O)sc(C)c1C	1.16µM*	2.59µM*	5.01µM*	3.98µM*	i	i
CC(C)(C)C1CCc2c(C(=O)N/N=C/c3cccs3)csc2C1 (stereo not given)	14.1µM*	?	13.4%	7.3%	i	?
Cc1cccc(NS(=O)(=O)c2ccc(NC(=O)N3CCCC3)cc2)c1	-10.8%	-10.2%	.	.	?	i
COc1ccc(CCNC(=O)CCc2c(C)nc3c(c(C)nn3-c3ccc(C)cc3)c2C)c(OC)c1	?	?	.	.	i	i
O=C(NCCc1cccc(Cl)c1)c1ccc(Cl)c([N+](=O)[O-])c1	?	20.6µM*	-11.8%	?	i	i
